Reference: PubChem BioAssay (NCATS)
Results filed as inconclusive are left out. Entries that show only a call come without a potency. A number with no mark means an inactive call. The source made the active and inactive calls. The call rests on the fitted dose curve; in most records, active means well fitted curve in the direction sought with a large enough effect; inconclusive means small, poorly fitted or top-dose-only effect, or another doubt; inactive means no such curve, though single readings can be large; an effect the other way counts as inactive or inconclusive.

Key:
[1] = target: Rap guanine nucleotide exchange factor 3 (Homo sapiens) (UniProt O95398); assay: Confirmatory qHTS for agonist of cAMP-regulated guanine nucleotide exchange factor 3 (EPAC1) (AID 1645881);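 further: EPAC1 catalysed release of BODIPY-GDP from Rap1B seen as fluorescence loss; nearly all actives have a fitted effect of over 75% in size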
Rap guanine nucleotide exchange factor 3 (Homo sapiens), sequence (O95398 whole entry, looked up): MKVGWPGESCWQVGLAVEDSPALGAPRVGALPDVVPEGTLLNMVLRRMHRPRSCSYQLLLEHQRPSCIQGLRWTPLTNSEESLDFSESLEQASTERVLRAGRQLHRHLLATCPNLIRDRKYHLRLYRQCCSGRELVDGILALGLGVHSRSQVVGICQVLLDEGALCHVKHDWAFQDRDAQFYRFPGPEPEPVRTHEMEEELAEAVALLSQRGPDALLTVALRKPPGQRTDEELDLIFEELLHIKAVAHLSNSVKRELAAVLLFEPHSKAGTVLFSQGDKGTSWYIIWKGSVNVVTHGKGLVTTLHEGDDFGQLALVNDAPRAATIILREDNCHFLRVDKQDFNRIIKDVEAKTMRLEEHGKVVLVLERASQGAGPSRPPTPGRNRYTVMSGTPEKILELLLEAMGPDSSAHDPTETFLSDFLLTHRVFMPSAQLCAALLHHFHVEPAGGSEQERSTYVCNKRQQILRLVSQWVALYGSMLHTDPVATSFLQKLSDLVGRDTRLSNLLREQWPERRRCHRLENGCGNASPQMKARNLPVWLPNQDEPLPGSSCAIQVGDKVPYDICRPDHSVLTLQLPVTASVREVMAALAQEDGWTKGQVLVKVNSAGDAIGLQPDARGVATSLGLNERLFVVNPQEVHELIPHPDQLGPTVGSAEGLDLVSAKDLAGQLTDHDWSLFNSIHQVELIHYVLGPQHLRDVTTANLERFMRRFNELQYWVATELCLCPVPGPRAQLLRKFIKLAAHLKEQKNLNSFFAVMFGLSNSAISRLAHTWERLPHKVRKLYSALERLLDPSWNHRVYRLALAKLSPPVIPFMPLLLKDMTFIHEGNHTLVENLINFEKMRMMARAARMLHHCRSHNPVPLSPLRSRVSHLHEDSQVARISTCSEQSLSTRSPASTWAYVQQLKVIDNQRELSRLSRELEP

[2] = target: Rap guanine nucleotide exchange factor 4 (Homo sapiens) (UniProt Q8WZA2); assay: Confirmatory qHTS for agonist of cAMP-regulated guanine nucleotide exchange factor 4 (EPAC2) (AID 1645884);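 further: nucleotide exchange releases bodipy-GDP from Rap1 and this lowers its fluorescence; nearly all actives have a fitted effect of over 65% in size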
Rap guanine nucleotide exchange factor 4 (Homo sapiens), sequence (Q8WZA2 whole entry, looked up): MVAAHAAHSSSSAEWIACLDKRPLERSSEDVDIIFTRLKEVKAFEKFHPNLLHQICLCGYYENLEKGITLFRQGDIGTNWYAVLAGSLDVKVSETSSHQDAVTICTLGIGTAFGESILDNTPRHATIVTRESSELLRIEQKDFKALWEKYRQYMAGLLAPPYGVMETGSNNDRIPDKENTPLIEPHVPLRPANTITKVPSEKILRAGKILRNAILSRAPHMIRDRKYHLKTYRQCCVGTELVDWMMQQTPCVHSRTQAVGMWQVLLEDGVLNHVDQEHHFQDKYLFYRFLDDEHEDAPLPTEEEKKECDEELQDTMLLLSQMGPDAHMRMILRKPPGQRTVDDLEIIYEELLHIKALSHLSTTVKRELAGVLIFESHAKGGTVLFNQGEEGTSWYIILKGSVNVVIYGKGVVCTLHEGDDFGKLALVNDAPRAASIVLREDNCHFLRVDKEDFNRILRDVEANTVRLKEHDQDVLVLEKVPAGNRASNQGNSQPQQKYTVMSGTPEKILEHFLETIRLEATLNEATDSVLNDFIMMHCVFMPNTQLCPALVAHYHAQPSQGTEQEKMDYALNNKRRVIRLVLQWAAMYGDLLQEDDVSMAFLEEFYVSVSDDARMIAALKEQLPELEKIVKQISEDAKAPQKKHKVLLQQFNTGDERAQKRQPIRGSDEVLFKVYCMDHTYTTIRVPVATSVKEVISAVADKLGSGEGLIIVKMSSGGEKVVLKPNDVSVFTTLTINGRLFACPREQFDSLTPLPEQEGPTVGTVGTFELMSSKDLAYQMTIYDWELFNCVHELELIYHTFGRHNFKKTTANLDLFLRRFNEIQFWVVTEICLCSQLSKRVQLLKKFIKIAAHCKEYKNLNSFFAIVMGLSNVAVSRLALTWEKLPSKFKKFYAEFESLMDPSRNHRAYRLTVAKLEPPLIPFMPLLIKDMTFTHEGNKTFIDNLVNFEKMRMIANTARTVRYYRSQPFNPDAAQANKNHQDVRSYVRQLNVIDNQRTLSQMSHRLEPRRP

[3] = target: Rap guanine nucleotide exchange factor 4 (Homo sapiens) (UniProt Q8WZA2); assay: Confirmatory qHTS for antagonist of cAMP-regulated guanine nucleotide exchange factor 4 (EPAC2) (AID 1645885); further: nearly all actives have a fitted effect of over 25% in size; further: potency means the concentration at half of the fitted maximal effect
[4] = target: Rap guanine nucleotide exchange factor 3 (Homo sapiens) (UniProt O95398); assay: Counterscreen qHTS for antagonist of cAMP-regulated guanine nucleotide exchange factor 3 (EPAC1) (AID 1645888);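 further: fluorescence loss as bound BODIPY-GDP is released from Rap1B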
Outline: (§1)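 Measured: fluorescence of BODIPY-GDP bound to Rap1B, which falls as exchange proceeds. Conditions include 50 uM competing GDP, 5 and 30 min reads, and a later cAMP challenge for antagonist detection.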

[5] = target: Rap guanine nucleotide exchange factor 3 (Homo sapiens) (UniProt O95398); assay: Counterscreen qHTS for agonist of cAMP-regulated guanine nucleotide exchange factor 3 (EPAC1) (AID 1645889); further: nearly all actives have a fitted effect of over 40% in size; further: potency means the concentration at half of the fitted maximal effect
Outline: as §1

Compound | Potency [1] | Potency [2] | Potency [3] | Potency [4] | Potency [5] | activation [2] | activity change, negative = inhibition [4] | activation [5] | outcome [3]
CC(Oc1ccc(Cl)cc1Cl)C(=O)NC1=NN(c2ccccc2)C(=O)C1 (stereo not given) | inactive | inactive | inactive | inactive | inactive | – | – | – | –
CCCC(=O)Oc1c(S(=O)(=O)c2ccc(C)cc2)c(C)nn1C(C)(C)C | inactive | – | inactive | – | – | 12.6% [at 17.1 µM, percent relative to cAMP agonist control] | -10.7% [at 30.8 µM] | 5.13% [at 30.8 µM] | –
O=C(COC(=O)c1ccc([N+](=O)[O-])s1)NCc1ccccc1 | inactive | inactive | inactive | inactive | inactive | – | – | – | –
N#C/C(=C/c1ccc(-c2ccc(S(N)(=O)=O)cc2)o1)c1nc2ccccc2s1 | inactive | – | inactive | – | – | -24.7% [at 17.1 µM, percent relative to cAMP agonist control] | 5.29% [at 30.8 µM] | -62% [at 30.8 µM] | –
O=C(NCc1ccccc1)c1ccc2c(=O)[nH]c3c(C(=O)NCC4CCCO4)sc(=S)n3c2c1 (stereo not given) | inactive | inactive | inactive | inactive | inactive | – | – | – | –
N#Cc1c(-c2ccc(F)cc2)cc(-c2ccccc2)nc1SCC(=O)NCC(=O)O | inactive | inactive | – | inactive | inactive | – | – | – | inactive [at 12.7 µM]
C=CCN1C(=O)/C(=C/c2ccc(OC(C)=O)c(OCC)c2[N+](=O)[O-])SC1=S | inactive | – | inactive | – | – | 0% [at 17.1 µM, percent relative to cAMP agonist control] | 12.5% [at 30.8 µM] | 52.7% [at 30.8 µM] | –
O=C(NNc1cc(Br)c(O)c(Br)c1)c1ccccc1 | inactive | – | inactive | – | – | -6.77% [at 17.1 µM, percent relative to cAMP agonist control] | -6.86% [at 30.8 µM] | 11.6% [at 30.8 µM] | –
Cn1c(=O)c(C(=O)NNC(=O)c2ccccc2Br)c(O)c2ccccc21 | inactive | – | inactive | – | – | 2.84% [at 17.1 µM, percent relative to cAMP agonist control] | -5.21% [at 30.8 µM] | 8.96% [at 30.8 µM] | –
Cc1ccc(S(=O)(=O)Nc2ccc(S(=O)(=O)Nc3nccs3)cc2)cc1C | inactive | inactive | inactive | inactive | inactive | – | – | – | –
CC(C)(C)C(=O)Nc1cccc(C(=O)OCc2cc(=O)n3nc(C4CCCCC4)sc3n2)c1 | inactive | inactive | – | inactive | inactive | – | – | – | inactive [at 12.7 µM]
COc1ccc(S(=O)(=O)NC(=O)C2(C)CCN2C(=O)C2(c3ccccc3)CCCC2)cc1 (stereo not given) | inactive | – | inactive | – | – | -3.86% [at 17.1 µM, percent relative to cAMP agonist control] | -2.65% [at 30.8 µM] | -0.406% [at 30.8 µM] | –
CCCCC(CC)COC1(c2ccccc2)OC(=O)c2ccccc21 (stereo not given) | inactive | inactive | inactive | inactive | inactive | – | – | – | –
Cc1cccc(C(=O)N=c2c(C#N)cc3c(=O)n4cccc(C)c4nc3n2Cc2ccco2)c1 | inactive | inactive | inactive | inactive | inactive | – | – | – | –
C=CCn1c(C)cc(C2=NNC(=Nc3ccc(C)cc3)SC2)c1C | inactive | inactive | inactive | inactive | inactive | – | – | – | –
Cc1nc2c(C(=O)NCc3ccc(F)cc3)c[nH]n2c(=O)c1Cl | inactive | inactive | inactive | inactive | inactive | – | – | – | –
CCOC(=O)COc1ccc(/C=C(\C#N)c2nc3ccc(C)cc3[nH]2)cc1OC | inactive | inactive | inactive | inactive | inactive | – | – | – | –
O=C(CSc1nc2ccsc2c(=O)n1NC(=O)c1ccccc1)Nc1nccs1 | inactive | inactive | inactive | inactive | inactive | – | – | – | –
Cc1nn(-c2ccc(F)cc2)c(-n2cccc2)c1C(=O)N1CCN(c2ccc(F)cc2)CC1 | inactive | inactive | – | inactive | inactive | – | – | – | inactive [at 12.7 µM]
COc1ccc(-n2c(C)cc(/C=C3\SC(=O)NC3=O)c2C)cc1 | inactive | inactive | inactive | inactive | inactive | – | – | – | –

Compound | Potency [1] | Potency [2] | Potency [3] | Potency [4] | Potency [5] | activation [2] | activity change, negative = inhibition [4] | activation [5] | outcome [3]
O=C(Nc1cc(C(F)(F)F)ccc1Cl)c1nc2ccccc2nc1N1CCCCC1 | inactive | inactive | – | inactive | inactive | – | – | – | inactive [at 12.7 µM]
Nc1ccc(C(=O)N/N=C/c2cn(Cc3ccccc3F)c3ccccc23)cc1 | inactive | – | inactive | – | – | 7.25% [at 17.1 µM, percent relative to cAMP agonist control] | 31.2% [at 30.8 µM] | 39.9% [at 30.8 µM] | –
CC(=O)c1sc2nc(-c3ccco3)ccc2c1N | inactive | inactive | inactive | inactive | inactive | – | – | – | –
CC1(Cc2ccccc2Cl)C(=O)Nc2ccc(OC(F)(F)F)cc21 (stereo not given) | inactive | – | inactive | – | – | 0.883% [at 17.1 µM, percent relative to cAMP agonist control] | -9.83% [at 30.8 µM] | 5.61% [at 30.8 µM] | –
CCC(COC)Oc1cc(NCc2ccccc2)c2ncn(C(C)C)c2c1 (stereo not given) | inactive | inactive | inactive | inactive | 7.94 µM (active) | – | – | – | –
COc1cc(/C=C2/C(=O)NN(c3cccc(Cl)c3)C2=O)cc(OC)c1O | inactive | – | inactive | – | – | 11.7% [at 17.1 µM, percent relative to cAMP agonist control] | -0.0912% [at 30.8 µM] | 4.51% [at 30.8 µM] | –
CCOc1ccc(C(=O)N/N=C/c2cc(Cl)ccc2[N+](=O)[O-])cc1 | inactive | – | inactive | – | – | 3.37% [at 17.1 µM, percent relative to cAMP agonist control] | -12.2% [at 30.8 µM] | 15.5% [at 30.8 µM] | –
COc1ccc(OC)c(CCNC(=O)c2ccc(CS(=O)(=O)c3ccc(Br)cc3)o2)c1 | inactive | inactive | inactive | inactive | inactive | – | – | – | –
O=C(Nc1cccc([N+](=O)[O-])c1)c1ccc2c(c1)C(=O)N(c1ccccn1)C2=O | inactive | – | inactive | – | – | 10.8% [at 17.1 µM, percent relative to cAMP agonist control] | -7.46% [at 30.8 µM] | 12.1% [at 30.8 µM] | –
Cc1cccc(C)c1-c1ccc(CN2C(CC(C)C)C(=O)N(Cc3cn(CCO)nn3)CCS2(=O)=O)cc1 (stereo not given) | inactive | – | inactive | – | – | -6.44% [at 17.1 µM, percent relative to cAMP agonist control] | 9.55% [at 30.8 µM] | 18.7% [at 30.8 µM] | –
CC(C)(C)c1ccc(Cn2nnc3c(=O)[nH]c(C4CCN(C(=O)Cc5cccs5)CC4)nc32)cc1 | inactive | inactive | inactive | inactive | inactive | – | – | – | –
Fc1ccc(-c2nc3ccc(Br)cn3c2Cc2cccc(F)c2)cc1 | inactive | inactive | inactive | inactive | inactive | – | – | – | –
Cc1ccc2nc(-c3ccc(NC(=O)CSc4nccc(=O)[nH]4)cc3)sc2c1 | inactive | inactive | inactive | inactive | inactive | – | – | – | –
NS(=O)(=O)c1ccc(NC(=O)c2cccc(N3C(=O)c4ccccc4C3=O)c2)cc1 | inactive | – | inactive | – | – | 3.4% [at 17.1 µM, percent relative to cAMP agonist control] | 2.18% [at 30.8 µM] | 23.3% [at 30.8 µM] | –
Cc1ccc(C)c(Cn2nc(-c3cc(C)ccc3C)ccc2=O)c1 | inactive | inactive | inactive | inactive | inactive | – | – | – | –
O=C(COC(=O)[C@@H]1CC(O)CN1S(=O)(=O)c1ccc(Cl)c(Cl)c1)NC(=O)NCc1ccccc1 (stereo not given in full) | inactive | inactive | inactive | inactive | inactive | – | – | – | –
Cc1ccc2oc(=O)n(Cc3ccccc3OC(C)C)c2c1 | inactive | inactive | 7.57 µM (active) | inactive | inactive | – | – | – | –
COC(=O)C1=CN(Cc2ccc(OC)c(OC)c2)C=C(C(=O)OC)C1c1ccccc1F | inactive | inactive | 23.9 µM (active) | inactive | inactive | – | – | – | –
Nc1ccc(SC(F)(F)F)cc1C(=O)c1ccccc1 | inactive | – | inactive | – | – | -2.87% [at 17.1 µM, percent relative to cAMP agonist control] | -9.64% [at 30.8 µM] | 5.87% [at 30.8 µM] | –
CC1(NC(=O)CCc2nc3sc4c(c3c(=O)[nH]2)CCCC4)CCS(=O)(=O)C1 (stereo not given) | inactive | – | inactive | – | – | 0.392% [at 17.1 µM, percent relative to cAMP agonist control] | -17% [at 30.8 µM] | 8.58% [at 30.8 µM] | –
